Laboratory results from PubChem BioAssay (NCI).
Where “and” joins values, the source holds several entries; their conditions need not be identical. Identical values can stand only once. This is part of a sample that, as a whole, favours compounds with a hit. Of some 79,000 tested, about 15% had one in any assay. Where a structure was tested more than once in an assay, its records may differ in their call. Calls of active or inactive are those of the source. Rule as the data show it: active = growth inhibition above about 70%; inactive = the rest.

Experiments:
[1] = NCI Yeast Anticancer Drug Screen. Data for the rad50 strain (AID 155);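 also: 0% = growth of vehicle-only cultures of the same strain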; settings: S. cerevisiae rad50 strain growth inhibition, stronger effect = higher value
Procedure, shortened: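 A DNA repair-deficient yeast mutant serves as the test organism; compound-induced growth inhibition is calculated against vehicle-treated cells.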

[2] = NCI Yeast Anticancer Drug Screen. Data for the mec2-1 strain (AID 157); settings: S. cerevisiae mec2-1 strain, stronger effect = higher value
Procedure, shortened: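 Each compound was tested on mec2-1 yeast, a strain altered in DNA damage repair or cell cycle control. Growth inhibition is reported relative to vehicle.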

[3] = NCI Yeast Anticancer Drug Screen. Data for the cln2 rad14 strain (AID 165);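 also: 0% = growth equal to vehicle treated cultures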; settings: S. cerevisiae cln2 rad14 strain, stronger effect = higher value
Procedure, shortened: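 Test compounds were added to cln2 rad14 yeast cultures; inhibition of growth was then determined by comparison with vehicle treatment.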

[4] = NCI Yeast Anticancer Drug Screen. Data for the bub3 strain (AID 167); settings: S. cerevisiae bub3 mutant strain, stronger effect = higher value
Procedure, shortened: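 Inhibition values come from growth of compound-treated mutant yeast normalised to vehicle-treated controls.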

[5] = NCI Yeast Anticancer Drug Screen. Data for the mlh1 rad18 strain (AID 175); settings: S. cerevisiae mlh1 rad18 strain growth inhibition, stronger effect = higher value
Procedure, shortened: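 Inhibition values reflect reduced growth of mutant yeast versus vehicle-treated controls following compound exposure; the mutations affect DNA damage repair.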

[6] = NCI Yeast Anticancer Drug Screen. Data for the sgs1 mgt1 strain (AID 161);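 also: 0% = growth of cultures given vehicle only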; settings: S. cerevisiae sgs1 mgt1 strain, stronger effect = higher value
Procedure, shortened: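 Test agents were incubated with a DNA-repair-mutant yeast strain. Growth was then read and compared against vehicle-treated controls.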

[7] = at 5.0 µM (retest, dose inferred, filed as 0.5)
[8] = at 50.0 µM (retest, dose inferred, filed as 5.0)

Measured: growth inhibition

Cc1ccc([C@H]2N[C@@H]2c2ccccn2)cc1
inactive: [1]; [7] -16% | [1]; [8] -22% | [1]; at 50.0 µM 6.35% | [2]; [7] -18% | [2]; [8] 1% | [2]; at 50.0 µM 7% | [3]; [7] -15% | [3]; [8] -5% | [3]; at 50.0 µM 30.1% | [4]; [7] -4% | [4]; [8] -2% | [4]; at 50.0 µM -2.75% | [5]; [7] -5% | [5]; [8] -10% | [5]; at 50.0 µM 19%

N=C(N)SCc1ccccc1
inactive: [1]; at 50.0 µM -2.55% [middle of 5 runs] | [2]; at 50.0 µM -2.2% [middle of 5 runs] | [6]; at 50.0 µM 7.55% [middle of 5 runs] | [4]; at 50.0 µM -5.6% [middle of 5 runs]

NC(CS)C(=O)O (stereo unspecified)
inactive: [1]; at 50.0 µM -4.8% and 31.9% and -26% | [2]; at 50.0 µM -7.5% and -9.05% and -3.1% | [6]; at 50.0 µM -7.95% and 28.4% and -35.2% | [3]; at 50.0 µM -0.4% and 7.6% and -1.55% | [4]; at 50.0 µM -17.2% and 25.6% and -38.2% | [5]; at 50.0 µM -8.1% and 13.2% and 1.75%

O=C1C(Br)=CC2(C=C1Br)CCNc1c(O)c3c4c(c12)=NCCC=4C=N3
active: [1]; [8] 72% | [6]; [8] 71% | [4]; [8] 78% | [5]; [8] 75%
inactive: [1]; [7] 31% | [1]; at 50.0 µM 57.9% | [6]; [7] 17% | [6]; at 50.0 µM 54.2% | [3]; [7] -1% | [3]; [8] 50% | [3]; at 50.0 µM 24.9% | [4]; [7] -14% | [4]; at 50.0 µM 49.6% | [5]; [7] 25% | [5]; at 50.0 µM 57.5%

Cc1ccc(C(=O)OC(C(=O)O)C(OC(=O)c2ccc(C)cc2)C(=O)O)cc1 (stereo unspecified) (tested in a mixture with another compound)
12.3% (inactive) and 92.5% (active): [5]; at 50.0 µM
active: [1]; [8] 79% | [3]; [8] 77% | [4]; [8] 88% | [5]; [8] 86%
-1.75% (inactive) and 91.3% (active): [3]; at 50.0 µM
23.3% (inactive) and 93% (active): [4]; at 50.0 µM
9% (inactive) and 93.7% (active): [2]; at 50.0 µM
6.35% (inactive) and 92.2% (active): [1]; at 50.0 µM
inactive: [1]; [7] 15% | [2]; [7] -7% | [2]; [8] 61% | [3]; [7] 34% | [4]; [7] -10% | [5]; [7] 19%

CCOP(=S)(OCC)OC(c1ccc(Cl)cc1)c1ccc(Cl)cc1
inactive: [1]; [7] 3% | [1]; [8] -11% | [1]; at 50.0 µM 12.8% | [6]; [7] 7% | [6]; [8] -20% | [6]; at 50.0 µM 0.25% | [3]; [7] 6% | [3]; [8] -29% | [3]; at 50.0 µM 15.8% | [4]; [7] 11% | [4]; [8] 18% | [4]; at 50.0 µM 49.6% | [5]; [7] -1% | [5]; [8] -11% | [5]; at 50.0 µM 11.6%

CCCCCC(O)C1C(=O)OC(C)C(O)/C=C/C=C/C=C/C=C/C=C(\C)C(O)C(O)C(O)CC(O)CC(O)CC(O)CC(O)CC1O (stereo unspecified)
inactive: [1]; at 50.0 µM -5.85% and -8.05% and -2.3% | [2]; at 50.0 µM -36.5% and -20% and -0.45% | [6]; at 50.0 µM -2.25% and -8.45% and -33% | [3]; at 50.0 µM -14.2% and -5% and -4.05% | [4]; at 50.0 µM -2.15% and 4.5% and 11% | [5]; at 50.0 µM 17.9% and -47.9% and 0.55%

[Br][Cd][Br].c1ccc([PH+](c2ccccc2)c2ccccc2)cc1.c1ccc([PH+](c2ccccc2)c2ccccc2)cc1
inactive: [1]; [7] 29% | [6]; [7] 18% | [6]; [8] 55% | [3]; [7] 4% | [4]; [7] 21% | [5]; [7] 18%
active: [1]; [8] 95% | [1]; at 50.0 µM 97.5% | [6]; at 50.0 µM 94.9% | [3]; [8] 89% | [3]; at 50.0 µM 92.4% | [4]; [8] 93% | [4]; at 50.0 µM 92.5% | [5]; [8] 92% | [5]; at 50.0 µM 94.7%

CC(Cl)CNC(C)C (stereo unspecified)
inactive: [1]; [7] -156% | [1]; [8] -171% | [1]; at 50.0 µM 4.95% | [2]; [7] -50% | [2]; [8] -57% | [2]; at 50.0 µM -9.4% | [3]; [7] -54% | [3]; [8] -67% | [3]; at 50.0 µM 24.5% | [4]; [7] -67% | [4]; [8] -80% | [4]; at 50.0 µM -7.95% | [5]; [7] -137% | [5]; [8] -120% | [5]; at 50.0 µM 6.1%

O=C(O)Cc1ccc2c(c1)OCO2.[Ag]
active: [1]; [7] 99% | [1]; [8] 93% | [1]; at 50.0 µM 96% | [2]; [7] 99% | [2]; [8] 95% | [2]; at 50.0 µM 97% | [6]; [7] 99% | [6]; [8] 94% | [6]; at 50.0 µM 96.6% | [4]; [7] 99% | [4]; [8] 93% | [4]; at 50.0 µM 93.3% | [5]; [7] 99% | [5]; [8] 93% | [5]; at 50.0 µM 94.4%

CN(C)CCCNc1ccnc2c(COC(=O)N(CCCl)CCCl)ccc([N+](=O)[O-])c12
inactive: [1]; [7] 15% | [1]; [8] 33% | [1]; at 50.0 µM 52.5% | [2]; [7] 23% | [2]; [8] 41% | [2]; at 50.0 µM 53.7% | [3]; [7] 22% | [3]; [8] 63% | [3]; at 50.0 µM 43.6% | [4]; [7] 10% | [4]; [8] 42% | [4]; at 50.0 µM 38.1% | [5]; [7] 22%
active: [5]; [8] 82% | [5]; at 50.0 µM 84.7%

COc1ccc(CNCCc2ccc(O)c(OC)c2)cc1O
inactive: [1]; [7] 1% | [1]; [8] 0% | [1]; at 50.0 µM 31.4% | [6]; [7] 4% | [6]; [8] 7% | [6]; at 50.0 µM -0.55% | [3]; [7] -5% | [3]; [8] 5% | [3]; at 50.0 µM -6.35% | [4]; [7] -3% | [4]; [8] -3% | [4]; at 50.0 µM 8.7% | [5]; [7] -1% | [5]; [8] 8% | [5]; at 50.0 µM -4.45%

O=c1oc2ccccc2c(O)c1C(c1ccc(-c2ccccc2)cc1)c1c(O)c2ccccc2oc1=O
active: [1]; at 50.0 µM 78.1% | [2]; [8] 97% | [2]; at 50.0 µM 89.8% | [3]; [8] 97% | [3]; at 50.0 µM 85.2% | [4]; [8] 97% | [4]; at 50.0 µM 77.5% | [5]; [8] 88% | [5]; at 50.0 µM 89.3%
inactive: [1]; [7] 9% | [1]; [8] 52% | [2]; [7] 7% | [3]; [7] 19% | [4]; [7] 14% | [5]; [7] 16%

CC[C@@]1(O)C[C@H](OC2CC(N)C(O)C(C)O2)c2c(O)c3c(c(O)c2[C@H]1C(=O)OC)C(=O)c1cccc(O)c1C3=O (stereo partly specified)
active: [1]; [8] 99% | [1]; at 50.0 µM 78.1% | [2]; [8] 99% | [2]; at 50.0 µM 87.5% | [6]; [8] 99% | [6]; at 50.0 µM 80.2% | [4]; [8] 99% | [4]; at 50.0 µM 76.7% | [5]; [8] 98% | [5]; at 50.0 µM 80.2%
inactive: [1]; [7] 63% | [2]; [7] 27% | [6]; [7] 48% | [4]; [7] 52% | [5]; [7] 50%

NC(c1ccccc1)C(O)c1ccccc1 (stereo unspecified)
inactive: [1]; at 50.0 µM 2.1% [middle of 4 runs] | [2]; at 50.0 µM 3.2% [middle of 4 runs] | [6]; at 50.0 µM 10.7% [middle of 4 runs] | [5]; at 50.0 µM -10.7% [middle of 4 runs]

Oc1ccc([Te]CCNCC[Te]c2ccc(O)cc2)cc1
inactive: [1]; [7] 58% | [1]; [8] 58% | [1]; at 50.0 µM 40.8% | [2]; [7] 37% | [2]; [8] 37% | [2]; at 50.0 µM 0.3% | [6]; [7] 40% | [6]; [8] 40% | [6]; at 50.0 µM 16.1% | [4]; [7] 29% | [4]; [8] 29% | [4]; at 50.0 µM 30.9% | [5]; [7] 36% | [5]; [8] 36%
active: [5]; at 50.0 µM 71.5%

NNc1n[nH]c(=S)n1N
inactive: [1]; at 50.0 µM 7.2% and 1.8% and 15.1% | [2]; at 50.0 µM -5.4% and 0.5% and -6.15% | [6]; at 50.0 µM 9.8% and -4.35% and 4.1% | [3]; at 50.0 µM 8.7% and 13% and 5.85% | [4]; at 50.0 µM 9.3% and 17% and 0.45% | [5]; at 50.0 µM 17.6% and -1.5% and -1.65%
